Assay outcomes as filed in PubChem.
In the library only some 4.5% were active in any assay of this set; here they are far more common.
GDH-TPI inh: inhibits GDH-TPI coupling enzymes, artifact for Mtb FBA screen; actives 1.2% (n = 360,000); inhibition, % at 4.8 µM; GDH-TPI coupled enzyme counterscreen, NADH absorbance; in the data active means inhibition above about 30%;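 further: 0% = DMSO wells and 100% = wells lacking the enzyme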
FBA Mtb inh: inhibitors of M. tuberculosis fructose-bisphosphate aldolase; AID 588726; inhibition, % at 1 µM; purified M. tuberculosis FBA, fluorescence read-out; P9WQA3; actives 2.3% (n = 360,000); in the data active means inhibition above about 27%;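 further: 0% = vehicle and 100% = reference inhibitor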
Target sequence (P9WQA3 whole entry, looked up): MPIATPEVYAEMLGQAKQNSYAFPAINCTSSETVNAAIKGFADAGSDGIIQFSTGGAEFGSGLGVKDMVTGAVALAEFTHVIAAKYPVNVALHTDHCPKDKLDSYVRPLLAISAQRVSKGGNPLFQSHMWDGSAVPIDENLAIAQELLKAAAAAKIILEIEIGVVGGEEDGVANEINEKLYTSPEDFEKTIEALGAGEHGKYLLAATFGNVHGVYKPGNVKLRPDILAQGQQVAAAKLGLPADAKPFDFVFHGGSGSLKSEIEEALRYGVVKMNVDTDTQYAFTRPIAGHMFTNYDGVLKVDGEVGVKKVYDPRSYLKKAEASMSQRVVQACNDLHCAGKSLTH
PfHsp40 yeast: restores yeast growth despite PfHsp40 toxicity; actives 0.68% (n = 340,000); growth rescue, % at 12.5 µM; AID 504582; S. cerevisiae expressing PfHsp40, growth rescue, ATP luminescence; in the data active means growth rescue above about 28%, passing the limit was not always enough;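 further: yeast W303a lacking pdr1 and pdr3 grown in galactose medium; growth measured after three days at 30 °C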
BJeLR viability: BJeLR cell viability loss | BJeLR (HRASV12) viability, CellTiter-Glo ATP luminescence, 48 h | inhibition, % (concentration not given with the values) | actives 0.17% (n = 300,000) | AID 1554; in the data active means inhibition above about 50%
PrPC TRFRET: inhibitors of human cell surface prion protein PrPC | P04156 | TR-FRET read-out | inhibition, % at 13.8 µM | actives 0.43% (n = 370,000) | AID 720596; in the data active means inhibition above about 24%; further: 0% = median of the test wells and 100% = reference compound wells
PrP UTR inh: suppresses PrP 5' UTR mRNA reporter expression | cell-based PrP 5' UTR mRNA reporter, plate reader | inhibition, % (test concentration not listed) | actives 0.35% (n = 340,000); in the data active means inhibition above about 52%; further: 0 = median of the neutral control wells
* marks the source's active call; other numbers are inactive results; x = not tested or not shown; + = active, no number.

SMILES | GDH-TPI inh | FBA Mtb inh | PfHsp40 yeast | BJeLR viability | PrPC TRFRET | PrP UTR inh
CN1C(C(=O)Nc2ccccn2)=C(O)c2ccccc2S1(=O)=O | 33.3* | -2.2 | -1.7 | -11.7 | -4.4 | -14.6
Nc1nc(OCc2ccccc2)c2[nH]cnc2n1 | -15.0 | 0.6 | -1.6 | -7.6 | 6.1 | 3.4
Cc1cc(-c2ccc(F)cc2)nc2cc(C(N)=O)nn12 | 3.1 | 13.3 | 4.1 | 8.4 | -16.8 | -15.8
COc1ccc(-c2cc3nc(CCl)[nH]c(=O)c3s2)cc1 | 19.2 | 160.4* | -0.9 | -2.1 | 3.0 | -95.8
C=CCSC1=NC(=O)/C(=C/c2cccs2)S1 | 28.4 | -1.4 | -1.7 | x | -7.9 | -41.4
COc1cccc(/C=C2\CC3(OC(=O)c4ccc(Cl)cc4)CCCN2C3)c1 (centres undefined) | x | x | x | x | 7.8 | x
O=C(O)c1ccccc1-c1c2cc(I)c(=O)c(I)c-2oc2c(I)c(O)c(I)cc12 | 15.0 | -3.6 | 33.6* | x | -117.2 | 7.5
O/N=C(\c1ccc(Cl)cc1)c1cc2ccccc2o1 | -4.5 | -2.3 | 641.2* | -1.3 | -2.5 | -35.2
c1ccc2c(c1)NC1(CCCCC1)n1c-2nc2ccccc21 | 12.5 | 152.9* | -0.4 | 1.4 | 0.9 | -51.7
CN(CCOC(=O)c1cc2ccccc2o1)C1CN(Cc2cn(Cc3ccccc3Cl)nn2)S(=O)(=O)C1 (centres undefined) | x | x | x | x | -4.7 | x
CS(=O)(=O)c1ccc(C(=O)OCC#CCSc2nnc(-c3cccc4ccccc34)o2)cc1 | x | x | x | x | -5.1 | x
Cc1ccc(C)c(S(=O)(=O)N2CCN(C(C(=O)Nc3ccc(F)cc3)c3ccccc3)CC2)c1 (centres undefined) | 8.6 | 2.6 | -0.7 | -1.6 | -4.0 | -11.8
CC(C)CN1CCN(Cc2cccc3cccnc23)CC1CCO (centres undefined) | 0.6 | 0.6 | -0.7 | -0.9 | -2.5 | -0.2
CC1=CC(c2ccc(Cl)cc2)n2nc(NC(=O)CCC(=O)O)nc2N1 (centres undefined) | 4.0 | 115.0* | -0.3 | -3.3 | -5.4 | -20.4
COc1cc(C(=O)NCc2nnc(SCC(=O)N3CCOCC3)o2)cc(OC)c1OC | 1.6 | 5.6 | -0.5 | 1.0 | -1.9 | 2.5
Cc1ccc2nc3c(cc(S(=O)(=O)c4ccccc4)c(=N)n3Cc3ccco3)c(=O)n2c1 | 5.0 | 121.5* | -1.4 | -12.1 | -19.2 | -24.0
O=c1[nH]nc(N/N=C/c2ccccc2OC(F)F)c(=O)[nH]1 | 41.6* | 3.0 | -1.2 | 11.3 | -9.2 | -16.9
CC(C)(C)N=Cc1c(O)ccc2oc3c(c12)CCCC3 | 6.0 | -0.3 | 1.3 | -0.4 | -3.3 | -10.8
C=CCc1ccc(O)c(-c2ccc(O)c(CC=C)c2)c1 | -2.8 | -2.1 | 233.1* | -0.5 | -12.6 | -21.8
N#Cc1ccc(C=NN2CCCCCC2)cc1 | 41.2* | 1.0 | 0.6 | x | -1.0 | -87.9
O=C1CCC[C@H]2C[C@H](NCc3cccs3)CC[C@]23CCCN13 | x | x | x | x | -1.3 | x
CC(C)N1CCCCC(NC(=O)COCc2ccccc2)C1=O (centres undefined) | x | x | x | x | -4.7 | x
CCOC(=O)C1(C(=O)OCC)Cc2c([nH]c3ccccc23)[C@]2(N1)C(=O)N(C)c1ccc(Br)cc12 | x | x | x | x | 1.8 | x
COc1ccccc1NC(=O)OCCN1CCCC12CCC(c1ccccc1)CC2 (centres undefined) | x | x | x | x | -15.4 | x
CC[C@H](C)[C@H](NC(=O)CNC(=O)COc1cc2c(c3oc(=O)cc(C)c13)CCC(C)(C)O2)C(=O)O | -2.0 | + | 1.7 | -2.6 | -6.6 | -29.5
SMILES | GDH-TPI inh | FBA Mtb inh | PfHsp40 yeast | BJeLR viability | PrPC TRFRET | PrP UTR inh
O=C(Nc1nnc(-c2cccnc2)s1)c1cccs1 | 41.6* | 2.7 | -1.7 | -1.2 | 1.1 | -6.1
Cc1cc(C)cc(NC(=O)O[C@@H]2CC[C@@]34CCCN3C(=O)CCC[C@H]4C2)c1 | x | x | x | x | 6.8 | x
O=C(CN1CCN(Cc2ccccc2)CC1)N/N=C\C=C/c1ccco1 | 43.2* | 0.1 | -1.5 | -7.4 | -5.4 | 1.7
CCCC[C@H]1C2CC(OC(=O)Nc3ccccc3)C(C2)[C@H]2CCCCN21 (some centres undefined) | x | x | x | x | -8.9 | x
COc1ccc2cc3cc(C(=O)NCC4COc5ccccc5O4)oc3nc2c1 (centres undefined) | 30.4 | 152.1* | 2.3 | -2.6 | -11.8 | -9.0
COc1cc(C(=O)Nc2nc(-c3cccs3)cs2)cc(OC)c1OC | 1.1 | -4.5 | 41.2* | -11.8 | -2.2 | -35.6
COC(=O)C1(Cc2ccc(O)cc2)OC(=O)C(O)=C1c1ccc(O)cc1 (centres undefined) | 27.4 | 0.2 | -0.4 | -3.1 | -13.1 | -24.8
COc1ccc2c(c1)cc(C(=O)N/N=C/c1c(O)c(C(=O)O)cc3ccccc13)n2C | 31.9* | -1.8 | -0.3 | 7.3 | -2.5 | -20.1
COC(=O)CCC(C)N1CCC(Oc2ccc(C(=O)N3CCCC3)cc2)CC1 (centres undefined) | -5.5 | 1.7 | -1.0 | -9.0 | -9.4 | -14.2
